Data on 40 compounds can be found in PubChem BioAssay (Tox21).

Molecules are shown by their SMILES. Inconclusive results are not listed. Unmarked numbers belong to inactive results. Calls of active or inactive are those of the source. The call rests on the fitted dose curve.
On the % scale 0 is the no-effect control and ±100 the full control effect.

The assay in a line: p53 small molecule agonists, cell-based qHTS assay with human liver microsomes (AID 1963577).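 Further: p53 response element beta-lactamase reporter cells with liver microsomes plus NADPH.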 The conditions noted are these: HCT-116 p53RE-bla with human liver microsomes, ratio, 16 h; series mostly up to 66 µM; activation: at the top concentration. The text has this: National Center for Advancing Translational Sciences [NCATS]
Division of Preclinical Innovation [DPI]
U.S. Environmental Protection Agency [EPA]
National Institutes of Environmental Health Sciences [NIEHS]
National Toxicology Program [NTP]
U.S. Food and Drug Administration [FDA]
p53, a tumor suppressor protein, is activated following cellular insult, including DNA damage and other cellular stresses. The activation of p53 regulates cell fate by inducing DNA repair, cell cycle arrest, apoptosis, or cellular senescence. The activation of p53, therefore, is a good indicator of DNA damage and other cellular stresses. […] The activation of the reporter gene under culture conditions can be detected by fluorescence intensity.
Tox21 Assay Protocol Summary:
The p53RE-bla cells were dispensed at 4,000cells/3ul/well in 1536-well black-clear bottom plates. After the assay plates were incubated at 37 C, 5% CO2 incubator for 5 hours, 23 nL of compounds dissolved in DMSO, positive controls or DMSO only was transferred to the assay plate. Following compound addition, 3 uL of human liver microsomes (XenoTech, Kansas City, KS) at final concentration of 0.5 mg/mL and 1uL of Beta-Nicotinamide adenine dinucleotide 2-phosphate (NADPH) at final concentration of 0.5 mg/mL were transferred to the assay plate. The plates were incubated at 37 C for 16 hours. 1 uL of LiveBLAzer detection mixture was added to each well and the plates were incubated at room temperature in the dark for 2 h.
Turning to `CCCC(C)C(O)CC` (stereo not given), the “activation” value is -1.48%.

In the case of `C=CC(C)CCC=C(C)C` (stereo not given), the “activation” value is 0.165%.

Take `C=C(C)[C@@H]1CCC2=CC(=O)C[C@@H](C)[C@]2(C)C1`: the “activation” value is 0.0815%.

As to `Oc1c(Cl)ccc(Cl)c1Cl`, the Potency result was “inactive”.

Consider `CC(=O)O[C@H]1C[C@@H]2CC[C@@]1(C)C2(C)C`, for which the “activation” value is 0.657%.

As to `CCC(C(=O)NC(N)=O)c1ccccc1` (stereo not given), the “activation” value was -1.66%.

In the case of `CCN(CC)CC(=O)OCC(=O)[C@@]1(O)CC[C@H]2[C@@H]3CCC4=CC(=O)CC[C@]4(C)[C@H]3[C@@H](O)C[C@@]21C`, the “activation” value was -4.77% [at 30.3 µM].

Take `O=C(O)CONC(=O)c1ccccc1`: the “activation” value was 0.352%.

As to `CCCCCCCOC(=O)c1ccccc1C(=O)OCCCCCCC`, the “activation” value was -6.19%.

Consider `Nc1cc(S(=O)(=O)O)ccc1S(=O)(=O)O`, for which the “activation” value is 3.33%.

`CCC(C)SSC(C)CC` (stereo not given): the “activation” value was 0.979%.

For `NS(=O)(=O)c1cc2c(cc1Cl)NC(CC1CCCC1)NS2(=O)=O` (stereo not given), the “activation” value was -1.35% [at 30.3 µM].

Take `CCC(C)(C)C`: the “activation” value is 0.478%.

Take `Cc1ccc(C(=O)C(=O)O)cc1C`: the “activation” value was -5.73% [at 30.3 µM].

Turning to `O=c1n(CCCN2CCN(c3cccc(Cl)c3)CC2)nc2ccccn12`, the Potency result is “inactive”.

With `CC(=O)S[C@H](C(=O)N[C@H]1Cc2ccccc2[C@H]2CCC[C@@H](C(=O)O)N2C1=O)C(C)C`, the “activation” value is -17.9%.

With `CC/C=C\CC1=C(C)CCC1=O`, the “activation” value is 0.856%.

On to `CCCC(=O)c1ccccc1`, for which the “activation” value was 0.387%.

On to `CCOC(=O)CN1CCCC1=O`, for which the “activation” value was 11% [at 30.3 µM].

For `CC1=CC[C@H](CC=O)C1(C)C`, the “activation” value is -0.643%.

`CC(C)NC(=O)c1ccccc1N`: the “activation” value is -0.213%.

In the case of `O=c1[nH]c(=O)c2ccccc2o1`, the “activation” value is -2.27% [at 30.3 µM].

As to `O=C(O)CCC(=O)Nc1ccc(S(=O)(=O)Nc2nccs2)cc1`, the “activation” value is -0.888% [at 30.3 µM].

As for `CC(=O)Oc1cccc(O)c1`, the “activation” value is 1.06% [at 30.3 µM].

For the compound `CC(C)(C)C(=O)C1C(=O)c2ccccc2C1=O`, the Potency entry was “inactive”.

`OCCC(F)(F)C(F)(F)C(F)(F)C(F)(F)C(F)(F)C(F)(F)F`: the “activation” value is 3.62%.

As to `CN(CC1(C)CCCO1)S(=O)(=O)c1ccc(Cl)c(S(N)(=O)=O)c1` (stereo not given), the “activation” value was -3.19% [at 30.3 µM].

For the compound `CCC(C)(C)C1CCC(=O)CC1`, the “activation” value is 11.1%.

For the compound `C/C=C/CO`, the “activation” value was 1.51%.

`NC(=O)Nc1ccc(Cl)cc1`: the “activation” value was 0.768%.

With `CC(C)(C)C(=O)OCOC(=O)C1N2C(=O)CC2S(=O)(=O)C1(C)C` (stereo not given), the “activation” value is -20.1% [at 30.3 µM].

Consider `CC(C)CCCCCOC(=O)CS`, for which the “activation” value is 4.97%.

Regarding `CC(=O)Nc1c(I)cc(I)c(C(=O)O)c1I`, the “activation” value was 7.08% [at 30.3 µM].

Turning to `OC1(c2ccc(Cl)cc2)CCNCC1`, the “activation” value was 0.266% [at 30.3 µM].

On to `CC(COCCO)OCCO` (stereo not given), for which the “activation” value is 0.409%.

As for `c1ccc2ncccc2c1`, the Potency result is “inactive”.

On to `CCCCN(CCCC)CCCCCCN(CCCC)CCCC`, for which the “activation” value was -0.103%.

`BrC1CCC(Br)C(Br)CCC(Br)C(Br)CCC1Br` (stereo not given): the “activation” value is -2.75%.

With `CC(C)(C)OCC1CO1` (stereo not given), the “activation” value is 1.39%.

Turning to `CN1CCCC1`, the “activation” value is 1.54%.
